Hits are enriched below; roughly 5.3% of the tested compounds scored in any of these assays.
PfM18AAP inh-1 – PfM18AAP inhibitors, malaria aminopeptidase, primary screen, biochemical, QFRET, recombinant enzyme; M18 aspartyl aminopeptidase (Plasmodium falciparum 3D7); H-Glu-NHMec fluorogenic cleavage; inhibition, % at 7.35 µM; hit rate 1.2% among 290,000;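 active means inhibition above the campaign mean inhibition over all tested compounds plus 3 SD, cut at about 28% in these data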;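 further: 0% = plate median of test compound wells and 100% = 2 mM ZnCl2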
HIF activator – HIF pathway transcriptional activators, primary screen, cell-based, U2OS HRE-luciferase, luminescence; U2OS HRE-luciferase reporter; normalized: DMSO 0%, desferrioxamine 100%; activation, % at 7.5 µM (by protocol); hit rate 0.32% among 300,000;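 active means mean activation of at least 10% of the iron chelator positive control signal, with at least half of replicates also reaching 10%; inconclusive means mean and replicate majority disagree about reaching 10%; inactive means mean and most replicates under 10%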
ALR H2O2 inh – inhibitors of human ALR sulfhydryl oxidase, primary screen, biochemical, H2O2 detection, HRP-luminol luminescence, single point; purified ALR, DTT oxidation; FAD-linked sulfhydryl oxidase ALR (Homo sapiens), P55789; AID 485317, 2010; hit rate 3.8% among 290,000; inhibition, % (test concentration not listed);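 active means mean replicate inhibition above about 79%, with every replicate also reaching it, limit read from the data; inconclusive means only one of the two criteria met; inactive means mean below limit and not every replicate reaching it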
SUMO Mot1 rescue – yeast Mot1-301 growth rescue at high temperature, primary screen, SUMOylation pathway inhibitor project, S. cerevisiae, ATP luminescence, 38.5C. S. cerevisiae Mot1-301 growth rescue; percent above DMSO median, 100 means doubled. growth rescue, % at 18.8 µM. hit rate 1% among 320,000;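 active means every valid replicate shows activation above 250% relative to neutral control wells; inactive means the rest, any valid replicate at or below 250%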;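 further: OY570 slx delta 5 strain wells were the positive control but not used for scaling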
PfM18AAP inh-2 – PfM18AAP inhibitors, malaria aminopeptidase, confirmation, biochemical, QFRET, recombinant enzyme, triplicate; shares compounds with PfM18AAP inh-1; H-Glu-NHMec fluorogenic cleavage; inhibition, % at 7.35 µM; hit rate 28% among 2,400;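 active means mean inhibition over replicate wells above the hit cutoff set for the earlier primary screen, cut at about 29% in these data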;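 further: 0% = median of test compound wells and 100% = 2 mM ZnCl2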
CTSL1 confirm – cathepsin L1 inhibitors, retest, confirmation, counter-screen for PFM18AAP inhibitor project, biochemical, QFRET, triplicate | purified cathepsin L1, Z-Leu-Arg-MCA fluorescence | shares compounds with PfM18AAP inh-1 | AID 2178, 2009 | inhibition, % at 5.96 µM | 2,400 tested, under 10 active;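 active means average inhibition across replicates above the hit cutoff set in the earlier primary screen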;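 further: 0% = median of test compound wells and 100% = Z-Phe-Ala-diazomethylketone 1 µM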
Target sequence (P07711 whole entry, looked up): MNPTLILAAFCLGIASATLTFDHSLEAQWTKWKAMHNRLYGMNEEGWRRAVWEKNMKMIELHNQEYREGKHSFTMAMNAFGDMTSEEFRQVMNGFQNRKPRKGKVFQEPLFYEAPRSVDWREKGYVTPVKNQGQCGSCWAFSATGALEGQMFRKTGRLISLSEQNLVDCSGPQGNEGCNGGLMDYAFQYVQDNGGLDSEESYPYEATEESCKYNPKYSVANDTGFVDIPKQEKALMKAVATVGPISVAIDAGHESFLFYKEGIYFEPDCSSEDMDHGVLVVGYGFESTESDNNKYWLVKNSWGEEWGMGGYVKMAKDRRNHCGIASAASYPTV
An asterisk follows results filed as active; ? = inconclusive; nt = no result shown.

SMILES	PfM18AAP inh-1	HIF activator	ALR H2O2 inh	SUMO Mot1 rescue	PfM18AAP inh-2	CTSL1 confirm
CCc1ccccc1NC(=S)Nn1cnnc1	76*	nt	9	-6	70*	-7
COc1ccc(NC(=S)NCCN2CCC(C)CC2)cc1Cl	36*	-1	-3	14	14	2
Nc1nncn1C(=O)c1ccc(Cl)cc1Cl	37*	0	6	-15	51*	-1
COc1ccc(C(=O)NNC2=CC(=O)CC(C)(C)C2)cc1	47*	-1	24	9	27	-1
CC(C)(C)NC(=O)CCCSc1nc2ccccc2s1	-13	4	39	-7	nt	nt
CCOc1ccc(NC(=O)Cn2c(=O)n(CCCC(=O)NC3CCN(Cc4ccccc4)CC3)c(=O)c3ccccc32)cc1	-7	1	-11	15	nt	nt
O=C1ON=C(c2ccccc2)/C1=C/c1ccc(O)c(O)c1	60*	-1	nt	1	37*	-4
O=C(Nc1ccccc1O)c1ccccc1O	34*	1	53	6	29*	-5
Clc1ccc(-n2cccc2/C=N/n2cnnc2)cc1	41*	0	-14	23	-22	-6
O=C(O)[C@H](Cc1c[nH]c2ccccc12)Nc1ncccc1[N+](=O)[O-]	-9	0	7	75	nt	nt
O=C(CCSc1ccc(Cl)cc1)c1cccs1	8	0	46	nt	nt	nt
Cc1ccc(Nc2nc(/N=C/NO)n[nH]2)cc1C	33*	1	61	-1	-4	-2
Fc1cccc(/C=N/Nc2ccccn2)c1	-1	5	49	5	nt	nt
CC(C)c1ccc(C2(C)NC(=O)N(CC(=O)N3CCN(C(=O)c4cccs4)CC3)C2=O)cc1 (stereo not given)	nt	nt	-2	-2	nt	nt
O=[N+]([O-])c1ccc(-c2nnc(S)n2-c2ccccc2)cc1	1	-4	-11	-5	nt	nt
Cc1cc2c(NC3CCCCC3)ncnc2s1	-2	0	52	42	nt	nt
CCOc1ccc(C(=O)n2cnnc2N)cc1	48*	-1	nt	-20	56*	1
O=C1NC(=O)/C(=C\c2ccc(N3CCOCC3)o2)N1	37*	0	12	33	-30	-6
Cc1ccc(N/C=C(\C2OC(=O)c3ccccc32)[N+](=O)[O-])c(C)c1 (stereo not given)	51*	0	0	-10	-36	5
O=C(c1ccccc1)N1CCN(c2ccc([N+](=O)[O-])c(NCc3cccnc3)c2)CC1	44*	1	nt	8	-53	1
O=C(NC(=S)Nn1cnnc1)c1ccc(F)cc1Cl	78*	1	3	-3	55*	-3
Cc1ccc(C(C)(C)NC(=O)C2CCC(=O)N(Cc3ccccc3F)C2)cc1 (stereo not given)	5	0	-9	-1	nt	nt
Oc1ccc(/C=N/n2c(COc3ccccc3)n[nH]c2=S)cc1O	53*	-1	100*	1	20	-8
O=C(O)CCn1c(SCc2ccccc2)nc2ccccc21	4	nt	-4	-9	nt	nt
O=C(CNC(=O)c1ccc(Br)o1)NNC(=O)c1ccccc1F	2	0	-2	-15	nt	nt
SMILES	PfM18AAP inh-1	HIF activator	ALR H2O2 inh	SUMO Mot1 rescue	PfM18AAP inh-2	CTSL1 confirm
COc1ccc(NC(=O)/C(C#N)=C\C=C\c2ccco2)cc1	15	3	-41	-7	nt	nt
COc1ccccc1OC(=O)CCc1nc2ccccc2s1	38*	0	-4	732	-9	-1
Cc1cc(NC(=O)CSc2nnc(-c3ccc(O)cc3)o2)no1	38*	1	-9	-20	-48	-7
O=C1CC(C(=O)O)S/C(=N\N=C\c2ccc(Br)cc2)N1 (stereo not given)	9	0	4	11	nt	nt
CSc1nccc(N/N=C/c2ccccc2)n1	-12	-10	-2	47	nt	nt
O=C(c1ccnc(Cl)c1)N1CCCC(Nc2ccc(F)cc2)C1 (stereo not given)	3	0	29	14	nt	nt
